Out of some 68,000 compounds screened, about 2,700 (4%) showed an effect of 50% or more. The full list was thinned out, with strong results kept by preference.

For the test, the system named is Plasmodium berghei. Description: Screen against P. berghei liver stage (PbLuc), transformed with Luciferase, at 2uM. Format: functional, HepG2. As to conditions: tested at 2 uM.
With `Cc1ccccc1CN1CCN(Cc2nccn2C)CC1`, the INHIBITION was 20.28%.

With `CN(CCOc1ccc(F)cc1)S(=O)(=O)c1cnn(C)c1`, the INHIBITION was -11.34%.

As to `Cc1cccc(C(=O)NCc2ccc(CS(N)(=O)=O)cc2)n1`, the INHIBITION is -45.83%.

Turning to `Brc1ccc(NCc2ccc(Cn3ccnc3)cc2)nc1`, the INHIBITION was 74.17%.

For the molecule `CC(O)CN1CCN(Cc2nnc(C3CC3)o2)CC1` (centres undefined), the INHIBITION worked out at 7.54%.

As to `O=C(Cc1csc(-c2ccco2)n1)N1CCSCC1`, the INHIBITION was 50.76%.

Consider `COc1cc(-n2cccc2)c(Cl)cc1C(=O)NS(C)(=O)=O`, for which the INHIBITION was determined as 1.06%.

For `CN(C)c1ccc(CN(CCCn2ccnc2)Cc2c[nH]cn2)cc1`, the INHIBITION is 18.15%.

Regarding `Cc1cc(C(=O)NCC2CCS(=O)(=O)C2)ccc1NC(=O)c1ccco1` (centres undefined), the INHIBITION was -34.12%.

For `COCCN(Cc1nc2c(cnn2C)c(=O)[nH]1)Cc1ccco1`, the INHIBITION was determined as -16.42%.

In the case of `Cc1ccc(CNc2cnn(CC(F)F)c2)cc1C`, the INHIBITION came out at 55.43%.

As for `O=C(NCc1cnc2n1CCN(Cc1ccoc1)C2)c1ccno1`, the INHIBITION came out at 42.64%.

As for `Cc1nc(C)n(CC2CCCN2CCCOc2ccc(F)cc2)n1` (centres undefined), the INHIBITION worked out at -8.1%.

For `COc1ccc(C[C@H]2CN(C3CCOCC3)CC[C@@H]2OCC2CC2)cc1`, the INHIBITION is 21.06%.

As to `N#Cc1cccc(N2CCC3(CCC(=O)N(CC(N)=O)C3)CC2)n1`, the INHIBITION is reported as -30.57%.

In the case of `CN(C)c1ccc(C(=O)Nc2ccn(Cc3ccccn3)n2)cn1`, the INHIBITION worked out at -44.17%.

Regarding `c1cc(CN2CCC(c3nnc4n3CCCCC4)CC2)c2nonc2c1`, the INHIBITION turned out to be -60.89%.

Regarding `CN(C)C(=O)Cc1ccc(NC(=O)c2cn(C)nn2)cc1`, the INHIBITION is on record as 29.87%.

For `c1ncn(CC2CN(Cc3nc(C4CC4)no3)CCO2)n1` (centres undefined), the INHIBITION is listed as 60.64%.

Regarding `Cc1ccc(-c2noc([C@H](N)CC(C)C)n2)nn1`, the INHIBITION is reported as 24.55%.

As for `O=C(Nc1nc(-c2ccccc2)ns1)N1CCC(CO)CC1`, the INHIBITION is listed as 7.72%.

Turning to `Cn1cc(C(=O)NCc2ccc(N3CCCC3)nc2)ccc1=O`, the INHIBITION turned out to be -0.05%.

Turning to `CCc1nc(C2CCCN(C(=O)C3=NN(CC)C(=O)CC3)C2)no1` (centres undefined), the INHIBITION came to 53.19%.

In the case of `Cc1cc(CC(=O)NCC(O)c2ccc(OC(F)F)cc2)n[nH]1` (centres undefined), the INHIBITION amounted to 17.94%.

Regarding `CCCn1cc(CNCC(c2ccc(C)s2)N2CCOCC2)cn1` (centres undefined), the INHIBITION is 10.46%.

Take `CC(Cn1cncn1)NCc1csc2c1CCCC2` (centres undefined): the INHIBITION was 26.75%.

`COc1ccc2cc(CN(C)CCN3CCCCC3=O)c(=O)[nH]c2c1`: the INHIBITION is 38.12%.

In the case of `COCC(=O)N1C[C@H]2CNC[C@@]2(C(=O)NCc2nc(C)cc(C)n2)C1`, the INHIBITION came out at 67.44%.

As to `CC(C)(C)c1noc(CCCC(=O)N2CCNC(=O)C2)n1`, the INHIBITION is -31.79%.
